# Results reported in PubChem BioAssay (Tox21).
# Results filed as inconclusive are left out. Calls of active or inactive are those of the source. Calls follow the shape of the dose curve; as a rule, active = well fitted activation curve with a large enough effect in the signal ratio in the repeat runs, with a control signal flat (not every such curve was filed as active); inconclusive = weak or mixed curves, or effect the other way; inactive = no such curve, though single readings can be large or run the other way; the % refers to the signal ratio.
# Target: Androgen receptor (Homo sapiens) (UniProt P10275)
# Sequence (P10275 whole entry, looked up): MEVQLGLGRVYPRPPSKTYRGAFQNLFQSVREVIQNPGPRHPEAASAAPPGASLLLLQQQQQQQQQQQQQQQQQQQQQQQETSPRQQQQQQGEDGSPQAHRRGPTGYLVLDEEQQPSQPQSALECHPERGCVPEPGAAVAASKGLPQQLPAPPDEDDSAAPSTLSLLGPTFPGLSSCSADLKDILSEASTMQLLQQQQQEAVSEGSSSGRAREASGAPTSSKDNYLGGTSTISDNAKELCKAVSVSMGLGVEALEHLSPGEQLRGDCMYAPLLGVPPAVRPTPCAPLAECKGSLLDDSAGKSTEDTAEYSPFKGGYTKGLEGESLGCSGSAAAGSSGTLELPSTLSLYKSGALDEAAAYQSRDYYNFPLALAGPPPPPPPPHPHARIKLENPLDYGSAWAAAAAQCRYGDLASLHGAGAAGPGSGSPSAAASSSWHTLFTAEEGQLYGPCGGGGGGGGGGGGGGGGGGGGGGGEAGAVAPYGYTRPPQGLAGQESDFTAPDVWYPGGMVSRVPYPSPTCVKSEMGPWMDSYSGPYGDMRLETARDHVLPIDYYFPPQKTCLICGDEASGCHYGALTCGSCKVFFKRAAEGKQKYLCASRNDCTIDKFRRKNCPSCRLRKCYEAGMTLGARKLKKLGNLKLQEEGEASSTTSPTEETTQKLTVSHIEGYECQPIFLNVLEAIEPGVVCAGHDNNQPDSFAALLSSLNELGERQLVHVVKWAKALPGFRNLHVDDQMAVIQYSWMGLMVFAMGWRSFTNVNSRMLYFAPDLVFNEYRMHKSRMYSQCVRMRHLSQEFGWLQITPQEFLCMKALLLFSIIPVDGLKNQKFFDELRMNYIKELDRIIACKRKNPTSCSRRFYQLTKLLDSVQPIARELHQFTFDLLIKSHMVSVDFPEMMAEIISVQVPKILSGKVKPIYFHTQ
# Assay: qHTS assay to identify small molecule agonists of the androgen receptor (AR) signaling pathway (AID 743036)
# Conditions: HEK293 AR-UAS-bla GripTite, beta-lactamase FRET ratio, 16 h; series mostly up to 62.4 µM
# Description: U.S. Tox21 Program National Center for Advancing Translational Sciences [NCATS] NIH Chemical Genomics Center [NCGC] U.S. Environmental Protection Agency [EPA] National Institutes of Environmental Health Sciences [NIEHS] National Toxicology Program [NTP] U.S. Food and Drug Administration [FDA] Tox21 Assay Overview: Androgen receptor (AR), a nuclear hormone receptor, plays a critical role in AR-dependent prostate cancer and other androgen related diseases. Endocrine disrupting chemicals (EDCs) and their interactions with steroid hormone receptors like AR may cause disruption of normal endocrine function as well as interfere with metabolic homeostasis, reproduction, developmental and behavioral functions. To identify the compounds that activate AR signaling, GeneBLAzer AR-UAS-bla-GripTite cell line (Invitrogen, Carlsbad, CA, USA) containing a beta-lactamase reporter gene under the control of an Upstream Activator Sequence (UAS) stably integrated into HEK293 cells was used to screen the Tox21 10K compound library.
# Tox21 Assay Protocol Summary: AR-bla cells were dispensed at 2,000 cells/6 uL/well of assay medium into black wall/clear-bottom 1536-well plates using a Multidrop Combi (ThermoFisher Scientific, Waltham, MA) dispenser. After the assay plates were incubated at 37C and 5% CO2 for 4 h, 23 nL of compounds dissolved in DMSO, positive controls or DMSO only was transferred to the assay plate by a Pintool station (Kalypsys, San Diego, CA). The plates were incubated at 37C and 5% CO2 for 16 h. Then 1 uL of LiveBLAzerTM B/G FRET substrate was added using a Bioraptr Flying Reagent Dispenser (FRD) workstation (Beckman Coulter, Indianapolis, IN, USA). The plates were incubated at room temperature for 2 h, and fluorescence intensity was measured by an Envision plate reader (PerkinElmer, Shelton, CT).
row,SMILES,outcome
1,CC(C)=CCC/C(C)=C/CO,inactive
2,CC(O)COc1ccccc1 (configuration not stated),inactive
3,CCCCCCCCCCCCCC(=O)OC(C)C,inactive
4,CC(=O)c1ccc(S(=O)(=O)NC(=O)NC2CCCCC2)cc1,inactive
5,COCCOCCOC,inactive
6,CC(=O)Oc1ccccc1C(=O)O,inactive
7,c1ccc2[nH]c(-c3cscn3)nc2c1,inactive
8,O=C1OC(c2ccc(O)cc2)(c2ccc(O)cc2)c2ccccc21,inactive
9,COCC(C)N (configuration not stated),inactive
10,NCCNc1cccc2ccccc12,inactive
11,COc1cc(O)c(C(=O)c2ccccc2)cc1S(=O)(=O)O,inactive
12,C[C@]12CC[C@@H]3c4ccc(O)cc4C[C@@H](CCCCCCCCCS(=O)CCCC(F)(F)C(F)(F)F)[C@H]3[C@@H]1CC[C@@H]2O (some centres not stated),inactive
13,COc1ccc(O)cc1,inactive
14,COc1cc(C=O)ccc1O,inactive
15,Cc1cccc(C)c1O,inactive
16,CN(C)Cc1cc(CN(C)C)c(O)c(CN(C)C)c1,inactive
17,NC(=O)OCC(COC(N)=O)c1ccccc1,inactive
